Records with an inconclusive call do not appear. The source made the active and inactive calls. The call rests on the fitted dose curve; in most records, active means well fitted inhibition curve with a large enough effect; inconclusive means small, poorly fitted or top-dose-only effect; inactive means flat fitted curve, though single readings scatter.
What was measured:
Experiment in all cases: Cytotoxic Profiling of Annotated Libraries Using Quantitative High-Throughput Screening (AID 1296008); further: nearly all actives have a fitted effect of over 60% in size
Details in all cases: Five cell lines viability, CellTiter-Glo ATP luminescence, 48-72 h; max response: active compounds read low
[1] = tested on: CRL-7250
Procedure, shortened: (§1)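 Compounds were pin-transferred onto cells and incubated 48 or 72 hr at 37 degree Celsius, 95% humidity. CellTiter-Glo was added, plates sat 10 min at room temperature, then ATP-coupled luminescence was imaged as the viability read-out.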

[2] = tested on: HEK293
Procedure, shortened: as §1

[3] = tested on: HaCat
Procedure, shortened: as §1

[4] = tested on: KB-3-1
Procedure, shortened: as §1
On the % scale 0 is the no-effect control and ±100 the full control effect; potency means the concentration at half of the fitted maximal effect.

COc1ccccc1NC(=O)OCC1CCN(C(=O)OC(C)(C)C)CC1
inactive: max response [1] -0.083% | max response [2] -0.473% | max response [3] 2.46% | max response [4] -8.5%

C[C@@H]1O[C@@H](O[C@H]2[C@H](OC(=O)[C@]34CCC(C)(C)C[C@H]3C3=CCC5[C@@]6(C)C[C@H](O)[C@H](O[C@@H]7O[C@H](CO)[C@@H](O[C@H]8OC[C@](O)(CO)[C@H]8O)[C@H](O)[C@H]7O)[C@@](C)(CO)C6[C@H](O)C[C@@]5(C)[C@]3(C)C[C@H]4O)OC[C@H](O)[C@@H]2O)[C@H](O)[C@H](O)[C@H]1O[C@@H]1OC[C@@H](O)[C@H](O[C@@H]2OC[C@](O)(CO)[C@H]2O)[C@H]1O (stereo partly specified)
inactive: outcome [1] | max response [2] 0.437% | max response [3] -7.37% | max response [4] 8.08%

CCN1CCN(Cc2ccc(NC(=O)c3ccc(C)c(NC(=O)c4cncc(-c5cccs5)c4)c3)cc2C(F)(F)F)CC1
active: Potency [1] 0.461 µM | Potency [2] 1.3 µM | Potency [3] 0.92 µM | Potency [4] 14.6 µM

CC(C)c1cccc2c(-c3ccccc3)cc(-c3ccc(-c4ccc(C(=O)O)cc4)[nH]3)nc12
inactive: max response [1] -17.4% | max response [2] -107% | outcome [3] | max response [4] -3.11%

COC(=O)[C@@]1(c2ccc(C)cc2)C[C@H]1CN1CCC(O)(c2ccccc2)CC1
inactive: max response [1] 3.12% | max response [2] -9.08% | max response [3] -4.07% | max response [4] -2.51%

CC(=O)OC1C(O)C2C(C)C3=CC(=O)OC3(O)CC2C2(C)CCCC(C)(CO)C12 (stereo unspecified)
inactive: outcome [1] | max response [2] -10% | max response [3] 3.69% | outcome [4]

COc1cc2ncnc(Nc3cccc(Cl)c3F)c2cc1OC(=O)N1CCN(C)C[C@H]1C
inactive: max response [1] -58.2% | max response [2] -115% | max response [3] -86.6% | outcome [4]

C/C1=C\CC[C@H](C)CCO[C@@H]2O[C@H](CO[C@@H]3OC[C@](O)(COC1=O)[C@H]3O)[C@@H](O)[C@H](O)[C@H]2O
inactive: outcome [1] | max response [2] -0.349% | max response [3] -11.3% | outcome [4]

C=C1CCC[C@]2(C)CC[C@@H](C(=C)C(=O)O)[C@H](O)[C@@H]12
inactive: max response [1] -0.497% | max response [2] -1.48% | outcome [3] | max response [4] 1.72%

CC(=O)O[C@@H]1C[C@@H](OC(C)=O)C(C)(C)/C=C/[C@H](C)[C@H](OC(C)=O)[C@@]2(O)C[C@H](C)[C@H](OC(=O)c3ccccc3)[C@@H]2/C=C/1C
inactive: max response [1] -20.7% | max response [2] -1.35% | max response [3] 4.68% | max response [4] 5.28%

Cc1ccc(-c2c(C(=O)CF)n(CCCO)c3ncnc(N)c23)cc1
inactive: max response [1] -0.58% | outcome [2] | max response [3] 4.6% | max response [4] 4.56%

CC(=O)OCC1(O)CCC2C(COC3OC(CO)C(O)C(O)C3OC(=O)/C=C/c3ccc(O)cc3)=COC(OC(=O)CC(C)C)C21 (stereo unspecified)
inactive: outcome [1] | max response [2] -11% | max response [3] -35.1% | outcome [4]

CC(C)c1nnc(-c2ccc(-c3ccccc3)nc2)n1-c1cccc2nonc12
inactive: max response [1] -7.02% | max response [2] 3.01% | max response [3] 4.99% | max response [4] 2.23%

C(#Cc1nc2ncccc2nc1OCCN1CCCC1)c1ccccc1
active: Potency [1] 6.51 µM | Potency [2] 1.84 µM | Potency [3] 5.8 µM | Potency [4] 8.2 µM

C[C@@H]1CC[C@]2(C(=O)O[C@@H]3O[C@H](CO)[C@@H](O)[C@H](O)[C@H]3O)CC[C@]3(C)C(=CCC4[C@@]5(C)C[C@@H](O)[C@H](O)[C@@](C)(C(=O)O[C@H]6[C@H](O)C[C@@]7(C)C(CC[C@]8(C)C7CC=C7[C@H]9[C@](C(=O)O[C@@H]%10O[C@H](CO)[C@@H](O)[C@H](O)[C@H]%10O)(CC[C@@H](C)[C@@]9(C)O)CC[C@]78C)[C@@]6(CO)C(=O)O)C5CC[C@]43C)[C@@H]2[C@]1(C)O (stereo partly specified)
inactive: outcome [1] | max response [2] -9.28% | max response [3] -16.1% | outcome [4]

CC1CCC23COC(=O)C2=CC(O)CC3C1(C)CCC1=CC(O)OC1=O (stereo unspecified)
inactive: max response [1] -0.17% | max response [2] 1.91% | max response [3] -7.3% | outcome [4]

C=C1C(O)C[C@@H]2C(C(=O)O)=CO[C@@H](O[C@@H]3O[C@H](CO)[C@@H](O)[C@H](O)[C@H]3OC(=O)c3ccc(O)cc3)[C@H]12 (stereo partly specified)
inactive: max response [1] -1.69% | max response [2] -0.967% | max response [3] 0.151% | outcome [4]

CC1(C)CC[C@]2(C(=O)OC3OC(CO)C(O)C(O)C3O)CC[C@]3(C)C(=CCC4[C@@]5(C)CC[C@H](OC6OC(C(=O)O)C(O)C(OC7OC(CO)C(O)C(O)C7O)C6O)C(C)(C)C5CC[C@]43C)C2C1 (stereo partly specified)
inactive: max response [1] 1.42% | max response [2] 1.3% | max response [3] -1.22% | max response [4] -3.39%

C[C@]1(CO)CCC[C@]2(C)C3=C(CCC12)COC3 (stereo partly specified)
inactive: max response [1] -5.66% | max response [2] -9.57% | max response [3] -11.9% | max response [4] 5.06%

From PubChem BioAssay (NCATS)
